Publication PMC12136788
Over roughly 24,000 sequences, “enrichment r” has its median near 0.99; the highest 2% begin near 3.7. The list is a sample of the results.

T1: UNK ZnF1-3 (human, UniProt Q9C0B0 31-174)
T1 sequence: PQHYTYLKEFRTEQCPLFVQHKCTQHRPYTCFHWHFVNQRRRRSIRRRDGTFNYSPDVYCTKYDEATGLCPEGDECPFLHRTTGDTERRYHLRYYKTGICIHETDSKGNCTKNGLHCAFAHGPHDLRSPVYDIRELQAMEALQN

B1: chr14:102516957:102516958:+_ENSG00000197102_ENST00000360184|hu_mus|motif|central (ssRNA)
RNA: GGGAGUUCUACAGUCCGACGAUCCCAUCAACCCUUCCACACCGUUAAGGAUGAAUGAAGGUUAAAUAUUGGGAGUUUCCGGUUCCAGAAAGAGGACUGGAGAAAAGUCUAGCUUUACUCAGUGCACAGAACGGCAACUCCACGCAACAGAGGAUUGAGCAUCA
B2: chr18:67943652:67943653:+_ENSMUSG00000079614_ENSMUST00000025421|mus_hu|FALSE|FALSE (ssRNA)
RNA: GGGAGUUCUACAGUCCGACGAUCAGUUGUCCUUUUAACCCAGUGGCUCUGUCCUCGCAGUUUAUCAUUUGAUUCUCCUACUAUUUCUUCCCAUACAGCAGCUGUUCGGUCAAAAGAACAGGAAGCCAAAACCUGCCCAAAUUCCAACAGAGGAUUGAGCAUCA
B3: chrX:20185780:20185781:-_ENSG00000177189_ENST00000379565|hu_mus|motif|central (ssRNA)
RNA: GGGAGUUCUACAGUCCGACGAUCUUUGGUUAUAGUAAACAGGACAGCGCUGGCCUCUCGCUCUGAGAAAAACUUCUGUCGGAGAAUCUUAUCCAGCAAUUCACCUCCUUUCAUAAGUUCUGUUACUACAUACACAUAUUUUCCCAACAGAGGAUUGAGCAUCA
B4: chr11:77843920:77843921:+_ENSMUSG00000037791_ENSMUST00000049167|mus_hu|motif|central (ssRNA)
RNA: GGGAGUUCUACAGUCCGACGAUCUUUUUUAUAUACAGAAUACAGGAAAGUUUCUGUAAAGUCUAAAACAUUACAAUUACGGUGUACAUUGGUACUGGUUGUGGGGGUGGGAGGAGAGGAGGGAACCAGGGGCAGGAGGAAGAGCAACAGAGGAUUGAGCAUCA
B5: chr1:167252050:167252051:+_ENSMUSG00000040836_ENSMUST00000111450|mus_mus|motif|central (ssRNA)
RNA: GGGAGUUCUACAGUCCGACGAUCGGAUACCAUUGAAGACAAGAGCCACAUGGUGGCUUCCCUUUCACAUCCACCAUCUCGGGUCCUCCUGAUGCCCCAGCCACAUCUCCAUCUGCUUCUAACGUGUGCUUUCGAAGCCUCGUUCAACAGAGGAUUGAGCAUCA
B6: chr12:96259795:96259796:+_ENSG00000139343_ENST00000266735|hu_hu|FALSE|FALSE (ssRNA)
RNA: GGGAGUUCUACAGUCCGACGAUCAAGGACAUUAUUACACCUUAUUAAAACUUCACCCAGAUGUCCAGACAAAGCUCCAUCUAUGUAUUCUUCUGUAUUUGCAAGCUGCAUGUUCAUGUAGCCAUCUACAGAUACCAGAUAGCCCAACAGAGGAUUGAGCAUCA
B7: 171526625_171526745_1071_3pUTR_ENSG00000117523_ENST00000495585|human|control|control (ssRNA)
RNA: GGGAGUUCUACAGUCCGACGAUCAGGUUAUAGCUGCAGCUGAAGUAGAGGCUGGAACUGAAGCUGAGACUGAGGCUGAGGCUGAAACUGGAGCUAAGGGUGAGGCUGGAACUGGAGCUGAGGUUGAGGCCAGAACUGGAGCUACAACAGAGGAUUGAGCAUCA
B8: chr13:108516651:108516652:-_ENSMUSG00000032846_ENSMUST00000105097|mus_hu|motif|central (ssRNA)
RNA: GGGAGUUCUACAGUCCGACGAUCAUCAUGCGCCAUUAAGAAGGUCUCUCGGGCUUUGCUGAGGAACUCUAUAAACUCACGGUAGUGCCGAGGACUGAUGUGUGUGAGCCGUGAGUGCGUUGUGUUGAUGUAGGCCCCGAUCGUCAACAGAGGAUUGAGCAUCA
B9: 138058577_138059462_3783_3pUTR_ENSMUSG00000041642_ENSMUST00000075164|mouse|control|control (ssRNA)
RNA: GGGAGUUCUACAGUCCGACGAUCGGCCAGGGACUUGGUGAUGUUCUUGGUAGAGCUGUCCAAUGGGGGUCCUAGGCACUCCGCAGACACGGCCUUCAUCUGUGCGGAUAGCUUGGGCUCACCCUUGAACUUGAAGUCAUCGUGCAACAGAGGAUUGAGCAUCA
B10: chr12:39756943:39756944:-_ENSG00000139116_ENST00000544797|hu_mus|hu_hu_hu_mus_False|28_38 (ssRNA)
RNA: GGGAGUUCUACAGUCCGACGAUCGGUUUGGCUGUUACCCCCAAGGGAAUCCUGCAAGAGUCUUGUCAGCUUAGAGUCUCUGUAAGGGACAUGGGUGGCCCUCUUGCUCUUGUCUCCCAAGGCGCUGAUUACAUUCCCAAGAGCCAACAGAGGAUUGAGCAUCA
B11: chr2:73467608:73467609:+_ENSG00000135624_ENST00000258091|hu_mus|FALSE|FALSE (ssRNA)
RNA: GGGAGUUCUACAGUCCGACGAUCAUCCUGGGACUUGGCUAUGUCCACUAAAGUCUUUGCUGCAGGAUGGACAACAUCGAGGAGUUUCAGAAUUGUGGCCCCAUCAUUAGAUAUUGUUGCUUUGCCUCGGCCAUCCACAAUAAGCAACAGAGGAUUGAGCAUCA
B12: chr2:160604994:160604995:+_ENSG00000136536_ENST00000409591|hu_mus|motif|central (ssRNA)
RNA: GGGAGUUCUACAGUCCGACGAUCUCUUGAAGACUCAUCCCUUCCCUCUCGCCUCCUUCUCGAGAACAAAGGUGUGCAUCGGUUUCGGAGUGAAGAAGACAACCAUGGUCCUGAAUUUCUACCUUCUGAUUCUUGGUUAAAAUUCAACAGAGGAUUGAGCAUCA
B13: chr11:64571133:64571134:-_ENSG00000133895_ENST00000312049|hu_hu|motif|central (ssRNA)
RNA: GGGAGUUCUACAGUCCGACGAUCCUGAAAAAUAAAUCUAUGUACAAAACAGGAAGAGAUCAGGCUCUUGUCACCCACUCCGGACCCUCUGCAGAUUUCCUCCGGGAUGCUCCGAGAUGGGCUGGACCUCUGGGAGGUUCCCAGCAACAGAGGAUUGAGCAUCA
B14: chr10:93459826:93459827:-_ENSMUSG00000036099_ENSMUST00000119818|mus_mus|motif|central (ssRNA)
RNA: GGGAGUUCUACAGUCCGACGAUCUCCCCACACCAGCCAGGAGGACACAAUCCAGCACGUGGGAAACAUGAUGAGCAAACGGAUGAAGGCAAACAGCAGCGAGACAUCCCAAGUGUUCGGGGUUGCCAGGGAGCAGAGCGUUGGCAACAGAGGAUUGAGCAUCA
B15: chr9:95013113:95013114:-_ENSG00000196305_ENST00000443024|hu_hu|hu_hu_hu_mus_False|1_48 (ssRNA)
RNA: GGGAGUUCUACAGUCCGACGAUCCUCAGUCAGAAAGGGCGUGUAAGGGGCCAUCAGUCUGCACAGAGAAAGCAGGACACUGAACAGGGUUUCUAGGGCCAUGACACAGUCUUCCACCCCACUCUCACCCUUUAACCUUCUGCGCAACAGAGGAUUGAGCAUCA
B16: chr16:75661828:75661829:-_ENSG00000065427_ENST00000302445|hu_hu|FALSE|FALSE (ssRNA)
RNA: GGGAGUUCUACAGUCCGACGAUCUAUUAUUUUCUAGACAGAAGUGCCAACUGUUGUGCUUUCCAGUGUAUCAGUGGUUGCUACAUUCUCCUUCUUGUCUUCGGGUUUCAUGGCAGGAAACAGAAGUACUUCCUUGAUGUUGUUCAACAGAGGAUUGAGCAUCA
B17: chr11:29608675:29608676:+_ENSMUSG00000020458_ENSMUST00000102843|mus_mus|motif|central (ssRNA)
RNA: GGGAGUUCUACAGUCCGACGAUCCUCUGUAUCAGAAGGAAGUUUUUCCUCUGCUUCUUUCGUAAGUACUUUGGGUUUAACGGUGUUGCCCAUUUCUAUUUGAGAUUCCAAAGCAGAAACAUUUGGAAGCAAUAAGGGCACCUUCAACAGAGGAUUGAGCAUCA
B18: 136535675_136535795_2550_CDS_ENSMUSG00000030213_ENSMUST00000032335|mouse|control|control (ssRNA)
RNA: GGGAGUUCUACAGUCCGACGAUCCUGAGGCUGAGAGGUCACGGCAACGGGCACAUGCAGGAUCACUGGCAAGGGCUGCAGAGAGAUUGUAGGCUGAGGGGUCCCACUAGGCACCUGAGUAGUGGCAACUACGGUGGCUGUGCUCAACAGAGGAUUGAGCAUCA
B19: chr7:102952668:102952669:+_ENSG00000105819_ENST00000453466|hu_hu|motif|central (ssRNA)
RNA: GGGAGUUCUACAGUCCGACGAUCCUGUUUAAAAUCUGGUAGUUGCUUAAUGGGACCAACAGCAGCAAUAGCUGGACUCCGGUUAUAAAUGUAUUUGGUACAUACUUCUCGAAUUGUCUCAGCAUUCACAGCAUCAAUUCUUGCCAACAGAGGAUUGAGCAUCA
B20: chr2:120799606:120799607:+_ENSG00000115109_ENST00000263713|hu_hu|motif|central (ssRNA)
RNA: GGGAGUUCUACAGUCCGACGAUCGUACAUAAUCUGAUCAAACAACUCUUGUCCUUUGGCUUUUUUUGGCAAGUCCACACGGACAUCAGUACCAUCCAGAAGGGACACCCGACACGUGAUGAUGGACUUAGAAUCUCCAGCUGCCAACAGAGGAUUGAGCAUCA

Target: T1, UNK ZnF1-3
Assay: nsRBNS (natural sequence RNA bind-n-seq); RBNS binding buffer (assumed for nsRBNS): 25 mM Tris pH 7.5, 150 mM KCl, 3 mM MgCl2, 0.01% Triton X-100, 500 ug/ml BSA, 20 U/ml SUPERase-In, 4 C; UNK is unkempt and MSI1 is Musashi-1; names of the RNAs are library labels; protein concentration not given here; high values mean tight binding

Binder | binding signal [enrichment R]
B1 | 1.11
B2 | 1.28
B3 | 0.794
B4 | 1.66
B5 | 0.721
B6 | 0.574
B7 | 2.07
B8 | 0.756
B9 | 0.657
B10 | 0.802
B11 | 0.992
B12 | 0.976
B13 | 0.877
B14 | 2.05
B15 | 0.937
B16 | 0.567
B17 | 0.539
B18 | 1.73
B19 | 1.15
B20 | 0.976
